D3 antag = qHTS of D3 Dopamine Receptor Antagonist: qHTS | D(3) dopamine receptor (Homo sapiens), P35462 | D3R cells, DiscoveRx beta-arrestin luminescence, antagonist mode; stronger effect = lower value | max response, negative = inhibition, % | hit rate 2.5% among 360,000 | AID 652054, 2013; in the data active = max response below about -50%; inconclusive = no clear call, values can overlap the other calls; also: % is scaled to controls: 0 for no effect and ±100 for the full control effect
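Cells expressing the human receptor were seeded at 1500 cells/well, incubated overnight at 37 degrees C in 5% CO2, then exposed to library compounds with dopamine controls for 90 minutes at 37 degrees C before luminescent detection.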
D3 ag = qHTS of D3 Dopamine Receptor Agonist: qHTS. D3R DiscoveRx beta-arrestin cells, luminescence, 90 min. max activation, %. hit rate 0.58% among 410,000. D(3) dopamine receptor (Homo sapiens), P35462; in the data active = max activation above about 30%; also: 0% is about no effect
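Agonist mode: compounds and dopamine controls were applied to plated cells for 90 min at 37 degrees C after an overnight attachment at 1500 cells/well. Luminescent read-out followed 30 - 60 minutes at room temperature with DiscoveRx detection reagent.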
ClpP mod = qHTS Assay for Activators of ClpP; purified B. subtilis ClpP, FRET peptide cleavage, 20 min; Potency, µM (series often up to 57.5 µM), for inactives: at the highest dose activity change, negative = active; AID 651965, 2013; ATP-dependent Clp protease proteolytic subunit (Bacillus subtilis (strain 168)), P80244; hit rate 1.9% among 340,000; active = well fitted falling curve with a large enough effect; inconclusive = small, poorly fitted or top-dose-only effect; inactive = no such curve, though single readings can be large or run the other way; also: potency is read from the fitted curve at half-maximal effect; the source files actives as falling curves though it sought activators and does not explain the sign; nearly all actives have a fitted effect of over 65% in size
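Purified B. subtilis ClpP, 10 microg/mL final in Tris/HCl pH8 with KCl, BSA, glycerol and Tween-20, cleaved an Abz/nitrotyrosine-quenched decapeptide. Fluorescence (ex 320, em 430) was read at 0 and 20 min at room temperature. Delta was normalized to 5.8 microM ADEP and DMSO/no-enzyme controls.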
IL1B secr inh = qHTS for Inhibitors of Inflammasome Signaling: IL-1-beta AlphaLISA Primary Screen. THP-1 LPS/ATP IL-1B secretion, AlphaLISA, 16 h; stronger effect = lower value. activity change, % at 57.5 µM. hit rate 4.7% among 360,000. AID 743279, 2014; in the data active = activity change below about -50%; inconclusive = mostly about -30% to -49%; also: % is scaled to controls: 0 for no effect and ±100 for the full control effect
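THP-1 cells pretreated 1 hr with compounds (up to 57.5 uM final), then stimulated with LPS (250 ng/mL final) plus ATP (1.25 mM final); secreted IL-1B measured by AlphaLISA after 16 hr, decreased signal indicating inhibition.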
TDP1 cell noCPT = qHTS for Inhibitors of human tyrosyl-DNA phosphodiesterase 1 (TDP1): qHTS in cells in absence of CPT; Potency, µM (doses to about 46.2 µM), inactives show at the highest dose activity change, negative = growth inhibition, actives largely listed as inhibitors; hit rate 15% among 420,000; DT40 Tdp1-/- hTDP1 cells, no CPT, ATP luminescence, 48 h; also: potency is read from the fitted curve at half-maximal effect; % is scaled to controls: 0 for no effect and ±100 for the full control effect; nearly all actives have a fitted effect of over 55% in size
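Luminescent ATP content (CellTiter-Glo) served as the growth readout. Knockout chicken DT40 cells expressing human TDP1 were exposed to compounds without camptothecin for a minimum 48 hr at 37 °C.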
DT40 TDP1 CPT = qHTS for Inhibitors of human tyrosyl-DNA phosphodiesterase 1 (TDP1): qHTS in cells in presence of CPT; chicken DT40 Tdp1-/-;hTDP1 cells + 20 nM CPT, ATP luminescence, 48 h; Potency, µM (titrated, usually from 46.2 µM), for inactives: top-dose activity change, negative = growth inhibition, hits mostly inhibitors; hit rate 12% among 420,000; also: potency is read from the fitted curve at half-maximal effect; % is scaled to controls: 0 for no effect and ±100 for the full control effect; nearly all actives have a fitted effect of over 55% in size
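Chicken DT40 Tdp1-/- cells stably complemented with human TDP1 were seeded at 400 cells/well in medium containing 20 nM camptothecin, exposed to pin-transferred compounds, and grown at 37 °C for at least 48 hr. Viability was read as ATP luminescence.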
* = called active by the depositor; ? = inconclusive; nt = not tested or not shown; ! = a repeat was not active. Most compounds without a hit are left out; they make up all but 21% or so of the library. Unless noted, calls follow the shape of the dose curve; as a rule, active = well fitted inhibition curve with a large enough effect; inconclusive = small, poorly fitted or top-dose-only effect; inactive = flat fitted curve, though single readings scatter.

SMILES	D3 antag	D3 ag	ClpP mod	IL1B secr inh	TDP1 cell noCPT	DT40 TDP1 CPT
COC(=O)C1=C(c2cccc3c2S(=O)(=O)c2ccccc2-3)C[C@@H]2CC[C@H]1N2C(=O)N1CCOCC1	5.6	8.0	0.8%	-7.6	?	23.1µM*
C#C[C@@]1(O)CCC2C3CCC4=C/C(=N/OCC(=O)NC(C(=O)NC(CC(C)C)C(=O)O)C(C)C)CC[C@]4(C)C3CC[C@@]21C (stereo partly specified)	6.5	2.2	1.9%	36.2	21.1%	-10.4%
O=C(c1cc(C(=O)NCc2ccccc2)c(=O)n(Cc2ccccc2)c1)c1cc(Br)ccc1O	12.7	-2.4	12.0%	-1.1	25.9µM*	?
CN1CC[C@@]2(CCCN(C(=O)Oc3ccccc3)C2)C1	nt	nt	nt	nt	0.5%	6.8%
CN(C)c1ccc(NC(=O)CN2C(=O)CN=C(c3ccccc3)c3cc(Cl)ccc32)cc1	16.2	2.4	-3.2%	-61.6*	?	?
CC(O)C1C=CC=CC(=O)OC2CC3OC4C5OC5(C)CCC4(COC(=O)C4OC4(C)C(O)CO1)C2(C)C31CO1 (stereo unspecified)	0.9	4.7	0.0%	-99.9*	0.0517µM*	0.0517µM*
O=C(CNC(=O)c1ccccc1Cl)Nc1ccc(Br)cc1C(=O)c1ccccc1	-4.9	2.2	-1.6%	0.6	18.4µM*	18.4µM*
Cc1cccc(Cn2cccc(C(=O)Nc3nnc(C)s3)c2=O)c1	nt	-7.7	-13.9%	nt	-21.9%	-19.3%
N=C1c2ccccc2CN1NC(=O)c1ccco1	-7.6	-0.3	-2.7%	-11.9	1.3%	10.2%
O=C(CSc1nc2c([nH]c3ccccc32)c(=O)n1-c1ccccc1)c1ccccc1	nt	-11.2	-11.5%	nt	?	?
CC(C)NCC(O)c1ccccc1Cl (stereo unspecified)	nt	4.9	nt	nt	-1.5%	16.1%
CN1CC=C(c2c[nH]c3ccccc23)CC1	-84.6*	-15.8	-21.9%	-6.4	-18.5%	-29.9%
O=C1CN(O)C(c2ccccc2)=c2cc(Cl)ccc2=N1	1.8	-4.5	-1.5%	-1.6	-1.0%	-22.5%
COc1cc(CN2CC=C(c3ccc(F)cc3)CC2)cc(OC)c1	-87.5*	-23.8	-0.7%	8.6	?	?
COc1ccccc1CCNCc1cccc(C(F)(F)F)c1	-1.0	-0.1	-1.1%	0.0	-2.1%	-3.1%
Cc1ccc(-n2c(C)nc3ccccc3c2=O)cc1C	-11.3	0.4	-3.1%	28.5	14.6µM*	?
COC(=O)Nc1ccc(N=C(N)N[N+](=O)[O-])cc1	-3.9	24.2	nt	-6.9	-17.6%	-14.7%
O=c1[nH]c(=S)[nH]c(O)c1/C=C1/C=c2ccccc2=N1	9.3	0.0	nt	-99.3*	8.2µM*	7.31µM*
COc1ccccc1C=C1C(=O)NC(=S)NC1=O	-22.5	-3.0	-2.9%	?	2.2%	-17.3%
O=Nc1c(O)c2ccccc2c2ccccc12	-3.9	14.0	1.7%	-76.4*	3.26µM*	1.84µM*
Cc1ccc(C(=O)O)cc1N=Nc1c(O)[nH]c(=O)[nH]c1=O	-17.5	-6.4	nt	-20.8	-6.4%	5.2%
O=C(c1cccc2ccccc12)C1CCCN(C2CCC2)C1 (stereo unspecified)	-51.1*	-16.9	nt	2.1	?	-13.1%
COC(=O)C1=C(c2cccc(OCc3ccccc3)c2)C[C@@H]2CC[C@H]1N2C(=O)NCc1ccc(C(C)(C)C)cc1	?	-20.6	-5.3%	-16.4	20.6µM*	?
CN(C(=O)COC(=O)c1cn(C)c2ccccc12)C1CCCCC1	-10.6	3.5	-2.5%	-50.4*	-3.7%	-23.6%
Cc1cc2ccccc2n1CCNC(=O)COc1ccccc1	?	-8.3	-13.2%	-7.3	?	?
SMILES	D3 antag	D3 ag	ClpP mod	IL1B secr inh	TDP1 cell noCPT	DT40 TDP1 CPT
O=c1c2ccccc2nc(N2CCCC2)n1-c1ccc(Cl)cc1	-3.8	-20.6	22.4µM*	25.2	16.4µM*	20.6µM*
COC(=O)c1ccccc1NC(=O)c1cccn(Cc2cccc(Cl)c2)c1=O	nt	5.1	-7.2%	nt	18.4µM*	?
CCOC(=O)c1c(-n2c(C)cc(/C=C3/C(=O)NC(=O)N(CC)C3=O)c2C)sc2c1CCCC2	30.0	1.4	0.4%	6.0	?	16.4µM*
CC1CCCCC1NC(=O)CNC(=S)N1CC2CC(C1)c1cccc(=O)n1C2 (stereo unspecified)	13.0	7.4	1.5%	19.8	16.0%	16.4%
CN1CCN(c2ccc([N+](=O)[O-])c(SCCO)c2)CC1	-4.3	-4.1	0.3%	-5.7	-11.6%	-2.0%
CC(C)(C)[C@]1(O)C[C@@H]2OC(=O)C[C@@]23C(=O)O[C@@H]2OC(=O)[C@@H](O)C213 (stereo partly specified)	3.9	1.4	-1.9%	20.8	1.9%	-1.5%
N[C@@H](CCCCP(=O)(O)O)C(=O)O	nt	nt	nt	nt	-7.5%	13.9%
O=C(O)[C@H]1C[C@@H]1[C@H](NP(=O)(c1ccccc1)c1ccccc1)c1ccccc1	34.8	5.9	-1.2%	0.0	3.0%	20.4%
O=C(NCc1ccc(Cl)cc1)C1CCN(C(=O)c2cnn(-c3ccccc3)c2-n2cccc2)CC1	nt	7.1	0.1%	nt	10.3µM*	14.6µM*
CCC1(c2ccc(C)cc2)C(=O)NC(=S)NC1=O	-15.3	-6.3	-0.8%	-9.7	2.0%	6.3%
CN(C)C(=O)Oc1ccc2c(=O)c(Oc3ccccc3Br)coc2c1	-21.0	2.5	nt	?	-22.9%	-22.8%
NC[C@H](CC(=O)O)c1ccc(Cl)cc1	nt	nt	nt	nt	-4.0%	?
CCc1ccc(NC(=O)c2cnc3sc(N4CCCC4)nn3c2=O)cc1	nt	18.3	-6.3%	nt	?	?
COC(=O)C1=C(c2cccc(OCc3ccccc3)c2)C[C@@H]2CC[C@H]1N2C(=O)NCc1cccc(OC)c1	-28.2	-7.8	-1.7%	?	14.6µM*	23.1µM*
CN1[C@@H](CC(=O)c2ccccc2)CCC[C@H]1C[C@H](O)c1ccccc1	-74.8*	-91.0	-1.4%	-17.8	20.6µM*!	23.7µM*!

Source: PubChem
